Results on 40 compounds are retold here after PubChem BioAssay AID1508636 (National Center for Advancing Translational Sciences (NCATS), 2021).

Molecules are shown by their SMILES. Results filed as inconclusive are left out. Values without a mark were called inactive. The source made the active and inactive calls. Calls follow the shape of the dose curve; as a rule, active = well fitted inhibition curve with a large enough effect; inconclusive = small, poorly fitted or top-dose-only effect; inactive = flat fitted curve, though single readings scatter. *1 amine or outer side, *2 acyl side, *3 side chain or, on linkers, in order; H or OH if unused. Where a SMILES comes first, the peptide text is derived from it. Bridges are numbered along the chain shown (N, C = ends). Roman numbers before positions name the chains, in order. [ ]: non-standard residue; d: D form. The star is where a group is joined. ξ: configuration not given here. Actinocin(9to1) = Cc1c2oc3c(C)ccc(C(=O)[*:1])c3nc-2c(C(=O)[*:2])c(N)c1=O; ξNMeV = CNC(C(=O)O)C(C)C; Cbz = O=C(OCc1ccccc1)*; ξV = CC(C)C(N)C(=O)O; Sar = CNCC(=O)O

ATP-dependent translocase ABCB1 (Homo sapiens), sequence (P08183 whole entry, looked up): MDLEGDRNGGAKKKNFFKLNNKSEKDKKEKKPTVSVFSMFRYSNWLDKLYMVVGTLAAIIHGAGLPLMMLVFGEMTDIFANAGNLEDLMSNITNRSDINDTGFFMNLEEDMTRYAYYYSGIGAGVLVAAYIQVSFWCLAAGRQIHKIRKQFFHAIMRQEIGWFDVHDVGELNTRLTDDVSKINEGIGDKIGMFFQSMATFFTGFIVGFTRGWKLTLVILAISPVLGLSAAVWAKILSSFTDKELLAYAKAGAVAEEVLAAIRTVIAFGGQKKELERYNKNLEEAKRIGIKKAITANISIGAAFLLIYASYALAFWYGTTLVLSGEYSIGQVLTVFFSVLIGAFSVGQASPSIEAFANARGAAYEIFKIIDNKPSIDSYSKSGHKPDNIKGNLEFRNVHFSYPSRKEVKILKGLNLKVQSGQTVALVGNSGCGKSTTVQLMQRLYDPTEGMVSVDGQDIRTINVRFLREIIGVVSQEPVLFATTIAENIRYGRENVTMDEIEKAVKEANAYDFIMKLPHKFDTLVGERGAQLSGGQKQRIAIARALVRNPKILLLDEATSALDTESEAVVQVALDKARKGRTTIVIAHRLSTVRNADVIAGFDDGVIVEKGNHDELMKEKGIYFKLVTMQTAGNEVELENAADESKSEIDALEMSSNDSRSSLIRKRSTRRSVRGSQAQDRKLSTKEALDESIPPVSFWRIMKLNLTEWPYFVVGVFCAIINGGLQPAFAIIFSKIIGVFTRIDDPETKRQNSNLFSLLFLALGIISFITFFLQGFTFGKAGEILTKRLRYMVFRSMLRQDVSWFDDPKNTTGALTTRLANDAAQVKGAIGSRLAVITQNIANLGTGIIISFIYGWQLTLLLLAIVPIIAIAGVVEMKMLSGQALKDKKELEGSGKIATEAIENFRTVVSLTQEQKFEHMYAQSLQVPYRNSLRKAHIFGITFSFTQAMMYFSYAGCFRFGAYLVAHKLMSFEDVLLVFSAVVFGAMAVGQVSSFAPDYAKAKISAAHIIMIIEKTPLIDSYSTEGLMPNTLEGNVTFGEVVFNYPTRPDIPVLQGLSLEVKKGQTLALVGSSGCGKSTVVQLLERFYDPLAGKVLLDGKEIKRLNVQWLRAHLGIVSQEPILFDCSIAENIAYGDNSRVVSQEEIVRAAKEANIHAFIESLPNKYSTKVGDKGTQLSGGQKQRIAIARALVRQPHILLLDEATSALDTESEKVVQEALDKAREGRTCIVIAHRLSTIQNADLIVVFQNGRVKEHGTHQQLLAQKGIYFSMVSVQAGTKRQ

This assay has as its target ATP-dependent translocase ABCB1 (Homo sapiens) (UniProt P08183). The assay is described as follows: qHTS for characterization and localization of zebrafish homologs of the human ABCB1 multidrug transporter: P-gp overexpressing MDR-19 cells. The conditions noted are these: MDR-19 cells overexpressing P-gp, CellTiter-Glo luminescence viability, 72 h; series mostly up to 46.1 µM; activity change, negative = inhibition: at the top concentration. From the text: The zebrafish has emerged as a potential model to study the blood-brain barrier (BBB) given its similarities with mammalian systems. However, little information has been available with regard to homologous ATP-binding cassette transporters expressed at the zebrafish BBB. Two transporters that are highly expressed at the human BBB are P-glycoprotein (P-gp, encoded by the ABCB1 gene) and ABCG2 (encoded by the ABCG2 gene). In this study, we focus on characterization of P-gp homologs in the zebrafish, which has two genes that are homologous to human ABCB1 - abcb4 and abcb5. We generated stably-transfected cell lines to determine their substrate specificities. […] Zebrafish abcb4 also colocalized with claudin 5 expression in brain endothelial cells.
A high-throughput screen was performed as previously described on empty vector transfected cells, P-gp-overexpressing MDR-19 cells and cells transfected with full-length zebrafish abcb4 (ZF Abcb4) or abcb5 (ZF Abcb5). Briefly, cells were plated into 1536-well plates at a density of 500 cells/well in 5 uL media. P-gp substrate compounds (approximately 90) selected from our previous study were then added at varying concentrations using a 1536-head pin tool (Kalypsis, San Diego, CA) and plates were incubated at 37C in 5% CO2 for 72 h. CellTiter-Glo reagent (Promega) was dispensed into the wells, incubated for 5 min and luminescence was read on a ViewLux instrument (Perkin-Elmer).
Cytotoxic compounds were defined as those that yielded a curve class of -1.1, -1.2, -2.1, -2.2, -2.3, or -2.4, a maximum response of >50% and an AC50 of < 10 uM. All compounds from screening analysis were tested in Vector (empty vector control), MDR-19 (P-gp overexpressing), zebrafish abcb4 (ZF Abcb4) and abcb5 (ZF Abcb5) expression cell lines.
1. Tobie D Lee, Olivia W Lee, Kyle R Brimacombe, Lu Chen, Rajarshi Guha, Sabrina Lusvarghi, Bethilehem G Tebase, Carleen Klumpp-Thomas, Robert W Robey, Suresh V Ambudkar, Min Shen, Michael M Gottesman, Matthew D Hall. A High-Throughput Screen of a Library of Therapeutics Identifies Cytotoxic Substrates of P-glycoprotein. Mol Pharmacol. 2019, Nov;96(5):629-640.
On the technique in general: In qHTS, concentration-response curves come from the screen itself.
`COC(C(=O)N1Cc2[nH]nc(NC(=O)c3ccc(N4CCN(C)CC4)cc3)c2C1)c1ccccc1` (stereo not given): the “activity change, negative = inhibition” value was -7.32%.
For `Cc1cc(Nc2cc(NC(=O)c3c(Cl)cccc3Cl)ccn2)nc(N)n1`, the Potency was 13.2 µM (active).
In the case of `C#Cc1cccc(Nc2ncnc3cc(OC)c(OCCCCCCC(=O)NO)cc23)c1`, the Potency is 14.8 µM (active).
With `CC(NCc1ccc2c(c1)nc(NC(=O)c1ccc(-c3cn[nH]c3)s1)n2CC(C)(C)O)C(C)(C)C` (stereo not given), the Potency is 2.96 µM (active).
With `C=C1CO[C@@]2(O[C@H]3CC4C5CC=C6C[C@@H](O)C[C@@H](O[C@@H]7OC[C@H](O)[C@H](O[C@@H]8OC[C@@H](O)[C@H](O)[C@H]8O)[C@H]7O[C@@H]7O[C@@H](C)[C@H](OC(C)=O)[C@@H](OC(C)=O)[C@H]7OC(C)=O)[C@]6(C)C5CC[C@]4(C)[C@@H]3[C@@H]2C)[C@@H](O)[C@H]1OC1OC(C)C(O)C(O)C1O` (stereo not given in full), the activity change, negative = inhibition was 3.31% [at 8.96 µM].
As for `COc1cccc2c1C(=O)c1c(O)c3c(c(O)c1C2=O)C[C@@](O)(C(=O)CO)C[C@H]3O[C@H]1C[C@H](N)[C@@H](O)[C@H](C)O1`, the Potency was 11.8 µM (active).
Same read-out and setting: next, `Cc1ccc(C(=O)N(CCCN)[C@@H](c2oc3cc(Cl)ccc3c(=O)c2Cc2ccccc2)C(C)C)cc1`: 13.2 µM (active).
Turning to `CCS(=O)(=O)c1cccc(-c2cc(C(=O)NC3CCN(C)CC3)c(C)c3[nH]c4ncc(C)cc4c23)c1`, the “activity change, negative = inhibition” value is -8.71%.
Regarding `C[C@@H]1O[C@@H](O[C@H]2[C@@H](OC(=O)[C@]34CCC(C)(C)CC3C3=CCC5[C@@]6(C)C[C@H](O)[C@H](O[C@@H]7O[C@H](CO)[C@@H](O)[C@H](O)[C@H]7O[C@@H]7OC[C@@H](O)[C@H](O)[C@H]7O)[C@@](C)(C(=O)O)C6CC[C@@]5(C)[C@]3(C)CC4)OC[C@H](O)[C@@H]2O)[C@H](O)[C@H](O)[C@H]1O[C@@H]1OC[C@@H](O)[C@H](O)[C@H]1O` (stereo not given in full), the activity change, negative = inhibition is -1.44% [at 8.96 µM].
`CC(C)C[C@@H](C=O)NC(=O)[C@H](CC(C)C)NC(=O)[C@H](CC(C)C)NC(=O)OCc1ccccc1` (Cbz-Leu-Leu-Leu-aldehyde): the Potency was 3.72 µM (active).
Turning to `O=C(NC1CC1)c1cccc(-c2ccc3c(NC(=O)C4CC4)n[nH]c3c2)c1`, the “activity change, negative = inhibition” value is -21.2%.
Turning to `CN(C)c1ccc(C(=C2C=CC(=[N+](C)C)C=C2)c2ccc(N(C)C)cc2)cc1`, the Potency is 4.69 µM (active).
The same measure, in the same setting: the figure for `C=CCn1c(=O)c2cnc(Nc3ccc(N4CCN(C)CC4)cc3)nc2n1-c1cccc(C(C)(C)O)n1` is 4.69 µM (active).
Regarding `COc1cc(C(=O)NC2CCN(C)CC2)ccc1Nc1ncc2c(n1)N(C1CCCC1)CC(F)(F)C(=O)N2C`, the Potency was 3.32 µM (active).
In the case of `CCc1cccc(CC)c1NC(=O)N1Cc2[nH]nc(NC(=O)c3ccc(N4CCN(C)CC4)cc3)c2C1`, the “activity change, negative = inhibition” value is 3.47%.
Turning to `CCN(CC)Cc1ccc(C(=O)N(CCc2ccccc2OC)[C@@H]2CCNC2)cc1`, the “activity change, negative = inhibition” value is 0.0961%.
For `CC(C)C[C@H](NC(=O)[C@@H](NC(=O)c1cccc(-c2ccccc2)n1)[C@@H](C)O)B(O)O`, the Potency was 0.372 µM (active).
On the same count and under the same terms, next, `C=CCNC1=C2CC(C)CC(OC)C(O)C(C)/C=C(\C)C(OC(N)=O)C(OC)/C=C/C=C(\C)C(=O)NC(=CC1=O)C2=O` (stereo not given): 10.5 µM (active).
For `COc1cc2c(NC3CCN(C(C)C)CC3)nc(N3CCCN(C)CC3)nc2cc1OCCCN1CCCC1`, the “activity change, negative = inhibition” value was -13.1%.
On the same count and under the same terms, next, `O=C(NC1CCNCC1)c1[nH]ncc1NC(=O)c1c(Cl)cccc1Cl`: -24%.
Consider `Cc1ccc(C(=O)N(CCCN)C(c2nc3cc(Cl)ccc3c(=O)n2Cc2ccccc2)C(C)C)cc1` (stereo not given), for which the Potency is 14.8 µM (active).
`C[C@@H](Oc1cc(-n2cnc3ccc(CN4CCN(C)CC4)cc32)sc1C(N)=O)c1ccccc1C(F)(F)F`: the Potency is 0.469 µM (active).
Consider `CC1(C)CC(NC(=O)C(=O)Nc2ccc(Br)cc2)CC(C)(C)N1`, for which the “activity change, negative = inhibition” value is -6.87%.
In the case of `C[C@@]12O[C@@H](C[C@]1(O)CO)n1c3ccccc3c3c4c(c5c6ccccc6n2c5c31)CNC4=O`, the Potency was 8.33 µM (active).
`CN(C)C/C=C/C(=O)Nc1cccc(C(=O)Nc2ccc(Nc3nccc(-c4cccnc4)n3)cc2)c1`: the “activity change, negative = inhibition” value was -8.41%.
As for `CN(c1ncccc1CNc1nc(Nc2ccc3c(c2)CC(=O)N3)ncc1C(F)(F)F)S(C)(=O)=O`, the Potency is 18.7 µM (active).
Same read-out and setting: next, `CCCCc1nc2cc(C=CC(=O)NO)ccc2n1CCN(CC)CC`: 5.26 µM (active).
`CCC(C)C(=O)OC1CC(O)C23C4OCC5(C(O)CC2C1(C)C(O)O4)C3C(=O)C(O)C1(C)C(O)(c2ccoc2)CC2OC251` (stereo not given): the “activity change, negative = inhibition” value was 3.34% [at 15.2 µM].
On to `COc1cc2c(NC3CCN(C(C)C)CC3)nc(N3CCCN(C)CC3)nc2cc1OCCOCCN(C)C`, for which the “activity change, negative = inhibition” value was -8.95%.
In the case of `Cc1c2oc3c(C)ccc(C(=O)N[C@@H]4C(=O)NC(C(C)C)C(=O)N5CCC[C@H]5C(=O)N(C)CC(=O)N(C)C(C(C)C)C(=O)O[C@@H]4C)c3nc-2c(C(=O)N[C@@H]2C(=O)NC(C(C)C)C(=O)N3CCC[C@H]3C(=O)N(C)CC(=O)N(C)C(C(C)C)C(=O)O[C@@H]2C)c(N)c1=O` (stereo not given in full) (I: T[ξV]P[Sar][ξNMeV] / II: T[ξV]P[Sar][ξNMeV]; ester I:1-I:C, II:1-II:C; linker I:N-II:N via Actinocin(9to1)), the Potency was 0.469 µM (active).
`CC(=O)C1(O)Cc2c(O)c3c(c(O)c2C(OC2CC(N)C(O)C(C)O2)C1)C(=O)c1c(O)cccc1C3=O` (stereo not given): the Potency is 0.148 µM (active).
With `CN(C)C1CCN(C(=O)c2ccc(NC(=O)Nc3nc(N4CCOCC4)nc(N4CCOCC4)n3)cc2)CC1`, the “activity change, negative = inhibition” value is 2.28%.
Take `CC[C@@H]1C(=O)N(C)c2cnc(Nc3ccc(C(=O)NC4CCC(N5CCN(CC6CC6)CC5)CC4)cc3OC)nc2N1C(C)C` (stereo not given in full): the Potency is 2.35 µM (active).
As for `COc1cc(N2CCC(O)CC2)ccc1Nc1nc(Nc2ccccc2S(=O)(=O)C(C)C)c2[nH]cnc2n1`, the “activity change, negative = inhibition” value is -15.7%.
`NC(=O)Nc1cc(-c2cccc(F)c2)sc1C(=O)N[C@H]1CCCNC1`: the Potency was 8.33 µM (active).
Regarding `Cc1[nH]c2ccccc2c1CCNCc1ccc(/C=C/C(=O)NO)cc1`, the Potency was 1.32 µM (active).
For `CCn1c(-c2nonc2N)nc2c(C#CC(C)(C)O)ncc(OC[C@H]3CCCNC3)c21`, the “activity change, negative = inhibition” value was -13.1%.
Still for that read-out and setting: next, `COc1ccc(CC2C(=O)NC(C)C(=O)N(C)C3Cc4ccc(cc4)Oc4cc(ccc4OC4OC(CO)C(O)C(O)C4O)CC(C(=O)NC(C)C(=O)NC(C)C(=O)N2C)N(C)C3=O)cc1` (stereo not given): -8.38% [at 15.2 µM]; `CN(C)C1CCN(C(=O)c2ccc(NC(=O)Nc3ccc(-c4nc(N5CCOCC5)nc(N5CCOCC5)n4)cc3)cc2)CC1`: 4.04%.
On to `CC(C)(C)c1cnc(CSc2cnc(NC(=O)C3CCNCC3)s2)o1`, for which the Potency was 24.1 µM (active).
